Only some compounds are listed: those with a hit (about 2.9% of all), similar ones and a draw of the others.
SMARCA2 act: increases SMARCA2 function in MMTV reporter cells | activation, % at 9.1 µM | hit rate 1% among 370,000 | MG213 cells, MMTV-luciferase reporter, dexamethasone, overnight; in the data active = activation above about 7.8%;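 also: 0% = vehicle wells and 100% = reference activator wells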
proKLK7 act: proKLK7 (human) activation, primary screen | purified proKLK7, EDANS-DABCYL substrate fluorescence; 100% is mature enzyme control, 0% vehicle | hit rate 0.9% among 370,000 | P49862 | activation, % at 7 µM;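 active = activation above the mean of all tested compounds plus 3 SD, computed per campaign excluding outliers beyond control limits, cut at about 13% in these data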
GAA850 FXN act: frataxin GAA850 promoter activation | hit rate 0.56% among 360,000 | activation, % at 6 µM | AID 540364 | HEK293 lucGAA850 FXN promoter luciferase reporter, 24 h; percent of 10 µM SAHA response;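 active = activation above the average of all compounds screened plus 3 SD, cutoff fixed separately per campaign, cut at about 7.5% in these data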;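 also: 0% = DMSO wells and 100% = 10 µM SAHA wells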
FAS TE block: inhibitors of human fatty acid synthase thioesterase domain; P49327; recombinant FAS-TE, OMFH fluorogenic substrate, fluorescence endpoint; inhibition, % at 15 µM; hit rate 0.67% among 360,000;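 active = compounds whose normalised, plate-corrected inhibition of enzyme fluorescence in the single-dose primary screen is 50% or more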;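 also: 0% = DMSO with enzyme and 100% = substrate without enzyme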
Target sequence (P49327 whole entry, looked up, the tested form may be a part): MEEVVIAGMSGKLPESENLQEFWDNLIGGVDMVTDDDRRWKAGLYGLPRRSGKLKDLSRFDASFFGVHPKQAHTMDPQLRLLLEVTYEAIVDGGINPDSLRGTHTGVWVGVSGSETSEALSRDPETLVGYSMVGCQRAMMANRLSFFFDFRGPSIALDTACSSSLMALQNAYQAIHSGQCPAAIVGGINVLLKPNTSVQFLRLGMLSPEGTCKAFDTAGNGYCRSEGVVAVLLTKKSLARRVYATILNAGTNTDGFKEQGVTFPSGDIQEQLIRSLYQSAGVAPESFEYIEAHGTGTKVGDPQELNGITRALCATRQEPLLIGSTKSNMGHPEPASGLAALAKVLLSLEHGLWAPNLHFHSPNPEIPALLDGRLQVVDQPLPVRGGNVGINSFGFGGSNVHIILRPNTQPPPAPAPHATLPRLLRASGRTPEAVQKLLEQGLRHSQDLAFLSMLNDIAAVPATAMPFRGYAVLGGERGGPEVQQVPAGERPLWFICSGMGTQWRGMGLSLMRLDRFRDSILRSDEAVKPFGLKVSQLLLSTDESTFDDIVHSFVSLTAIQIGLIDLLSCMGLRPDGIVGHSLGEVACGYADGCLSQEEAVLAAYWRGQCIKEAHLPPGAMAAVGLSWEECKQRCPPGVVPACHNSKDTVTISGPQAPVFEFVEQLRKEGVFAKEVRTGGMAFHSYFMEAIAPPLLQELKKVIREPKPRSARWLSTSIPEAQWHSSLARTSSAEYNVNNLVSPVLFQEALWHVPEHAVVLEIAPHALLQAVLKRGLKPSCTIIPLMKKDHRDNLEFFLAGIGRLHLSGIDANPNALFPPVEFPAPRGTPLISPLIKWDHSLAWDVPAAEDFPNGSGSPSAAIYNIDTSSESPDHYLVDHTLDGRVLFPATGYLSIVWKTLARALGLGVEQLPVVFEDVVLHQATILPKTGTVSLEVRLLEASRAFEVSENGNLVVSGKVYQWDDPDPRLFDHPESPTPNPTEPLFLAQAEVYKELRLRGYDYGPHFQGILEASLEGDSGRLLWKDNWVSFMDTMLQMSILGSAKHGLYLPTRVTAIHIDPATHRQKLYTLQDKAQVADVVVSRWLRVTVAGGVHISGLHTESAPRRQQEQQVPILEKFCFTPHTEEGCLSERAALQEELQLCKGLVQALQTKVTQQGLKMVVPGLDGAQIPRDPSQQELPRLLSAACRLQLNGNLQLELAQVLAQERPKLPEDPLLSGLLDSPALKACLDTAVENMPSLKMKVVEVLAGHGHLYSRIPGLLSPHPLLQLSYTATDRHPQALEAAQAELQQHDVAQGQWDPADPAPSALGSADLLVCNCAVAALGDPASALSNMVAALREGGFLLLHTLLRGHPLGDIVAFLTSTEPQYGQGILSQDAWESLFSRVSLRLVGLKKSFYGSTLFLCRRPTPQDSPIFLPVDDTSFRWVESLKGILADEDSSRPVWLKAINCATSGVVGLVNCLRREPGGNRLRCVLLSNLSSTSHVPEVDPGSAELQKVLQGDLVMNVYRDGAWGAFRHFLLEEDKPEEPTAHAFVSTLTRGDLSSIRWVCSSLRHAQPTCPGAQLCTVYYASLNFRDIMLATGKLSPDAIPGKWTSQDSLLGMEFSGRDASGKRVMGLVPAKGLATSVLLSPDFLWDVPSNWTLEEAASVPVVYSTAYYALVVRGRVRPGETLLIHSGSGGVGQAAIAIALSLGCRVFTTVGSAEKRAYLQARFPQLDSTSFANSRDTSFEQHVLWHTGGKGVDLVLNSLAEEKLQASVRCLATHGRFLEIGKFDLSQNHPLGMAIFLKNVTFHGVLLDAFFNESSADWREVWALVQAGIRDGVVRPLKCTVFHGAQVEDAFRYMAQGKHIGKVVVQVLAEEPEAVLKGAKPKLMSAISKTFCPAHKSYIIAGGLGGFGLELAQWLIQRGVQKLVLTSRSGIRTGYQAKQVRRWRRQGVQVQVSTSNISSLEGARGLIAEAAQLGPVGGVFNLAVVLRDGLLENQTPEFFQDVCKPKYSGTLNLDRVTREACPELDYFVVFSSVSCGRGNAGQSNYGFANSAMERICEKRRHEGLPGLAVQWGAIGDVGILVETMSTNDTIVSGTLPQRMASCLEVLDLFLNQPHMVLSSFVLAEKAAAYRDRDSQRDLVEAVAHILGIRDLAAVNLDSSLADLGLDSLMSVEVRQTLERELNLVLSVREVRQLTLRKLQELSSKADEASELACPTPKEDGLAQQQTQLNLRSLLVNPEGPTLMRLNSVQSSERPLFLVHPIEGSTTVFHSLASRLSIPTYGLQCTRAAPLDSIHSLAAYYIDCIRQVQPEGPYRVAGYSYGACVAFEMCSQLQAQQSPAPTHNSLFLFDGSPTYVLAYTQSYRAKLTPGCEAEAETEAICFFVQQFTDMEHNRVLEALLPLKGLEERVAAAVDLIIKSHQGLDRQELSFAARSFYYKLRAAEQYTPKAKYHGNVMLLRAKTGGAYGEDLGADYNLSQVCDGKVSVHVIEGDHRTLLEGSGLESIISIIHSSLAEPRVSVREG
SMARCA2 conf: SMARCA2 activation, confirmation screen. shares compounds with SMARCA2 act. MG213 cells, MMTV-luciferase with dexamethasone, luminescence, overnight; MG213 cells expressing E1A, Rb sequestered; DMSO wells 0%, reference activator 100%. activation, % at 9.1 µM. hit rate 30% among 3,500;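 active = activation above its plate's cutoff, the mean activation of tested wells plus 3 SD, cut at about 7.9% in these data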
VP16 Luc act: activates GAL4-VP16 luciferase, flagging SMARCA2 activator hits. hit rate 41% among 3,500. activation, % at 9.1 µM. shares compounds with SMARCA2 act. HEK293 GAL4-VP16 pG5luc reporter, luciferase luminescence; scaled: DMSO wells 0%, SAHA wells 100%;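 active = activation above the solvent-only control well mean plus 3 SD, averaged across control plates, cut at about 5.2% in these data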
* = called active by the depositor; . = no result given.

SMILES | SMARCA2 act | proKLK7 act | GAA850 FXN act | FAS TE block | SMARCA2 conf | VP16 Luc act
O=c1[nH]c2cc(Br)cnc2nc1/C=C(\O)c1ccc(F)cc1 | -2 | 8 | 1 | -3 | . | .
COC(=O)N(C)C[C@H]1OCc2cnnn2CCCC(=O)N([C@@H](C)CO)C[C@@H]1C | 8.6* | 0 | -1 | -7 | -3 | 0
CN(C)C(=O)CSC1c2ccccc2C(=O)N1c1ccccc1 (stereo unspecified) | -5 | 0 | 1 | -5 | . | .
COc1cccc(C(=O)NCCC2=CCCCC2)c1 | 12* | 0 | 1 | -2 | 8 | 18*
Cc1nn(C)c(Cl)c1NC(=O)OCc1ccccc1 | -3 | 0 | 1 | -11 | . | .
COc1ccc(Cn2cc(C(=O)c3ccccc3)c(=O)c3cc(OC)ccc32)cc1 | 8.9* | 0 | -2 | 0 | -2 | 0
O=C(OCC(=O)N1CCN(S(=O)(=O)c2ccc(Cl)cc2)CC1)c1ccc([N+](=O)[O-])o1 | 8.9* | 0 | 0 | 2 | 3 | 4
O=C1c2cccc3c([N+](=O)[O-])ccc(c23)C(=O)N1Cc1cccnc1 | 8 | -1 | 1 | -106 | . | .
CCCNC(=O)CN(Cc1ccco1)S(=O)(=O)c1ccc(OCC)cc1 | -2 | 0 | 0 | -5 | . | .
CC1(C(=O)NS(=O)(=O)c2ccc(C#N)cc2)CCN1C(=O)c1cccc(F)c1 (stereo unspecified) | -3 | 0 | 3 | -3 | . | .
N#Cc1c(F)cccc1NCCCn1ccnc1 | -3 | 0 | 0 | -3 | . | .
C=CCn1c(-c2c(C)nc3cc(C)ccn23)n[nH]c1=S | 9.1* | 0 | 4 | -9 | -3 | 0
Cc1ccc(N(CC(=O)NCc2ccc(F)cc2)C(=O)c2snc(C(N)=O)c2N)cc1C | 2 | -2 | 1 | 1 | . | .
Cn1cc(Br)c(-c2cccc(NC(=O)CCCC(=O)O)c2)n1 | -2 | -1 | 0 | -5 | . | .
CNc1nc(C)nc(-c2ccccc2O)n1 | 8.7* | 0 | 3 | -6 | 8 | 5.1*
COc1cc(/C=C2\CC/C(=C\c3cc(OC)c(O)c(OC)c3)C2=O)cc(OC)c1O | 11* | 0 | -4 | -18 | 34* | 3
COc1ccc(S(=O)(=O)n2ccnc2)c2cccnc12 | -2 | 4 | 3 | -17 | . | .
C/C(=N\NC(=O)c1nn(C)cc1Cl)c1ccncc1 | 9.5* | -1 | 3 | -11 | 0 | -1
CC1CCN(S(=O)(=O)c2ccc3[nH]cc(C(=O)NCCN4CCOCC4)c(=O)c3c2)CC1 | 0 | -4 | -3 | -2 | . | .
COc1ccc(C=CC(O)CCN2CCC3CCC(C3)C2)cc1 (stereo unspecified) | 2 | 0 | -1 | -8 | . | .
O=C(OCc1ccc(Br)cc1)c1cnc(Cl)c(Cl)c1 | 0 | 0 | -1 | 46 | . | .
Cc1ccc(NC(=S)NC2CC3CCCC(C2)N3Cc2ccco2)cc1 (stereo unspecified) | 10* | 0 | 1 | -1 | -2 | 2
COc1ccc(C(=O)Nc2nc3ccccc3[nH]2)cc1 | -4 | 0 | -7 | -6 | . | .
Cc1cnc(C(=O)Nc2nnc(C3CC3)s2)cn1 | 8.8* | 0 | 3 | -7 | -1 | 2
Cc1ccc(C)c(OCC(=O)O/N=C(\N)c2ccccn2)c1 | 9.2* | 0 | 5 | -2 | 4 | 8.2*
SMILES | SMARCA2 act | proKLK7 act | GAA850 FXN act | FAS TE block | SMARCA2 conf | VP16 Luc act
CCOc1ccc(C=NNC(=O)c2ccc(-n3cnnn3)cc2)cc1 | 1 | 0 | 0 | -10 | . | .
c1ccc(C2C/C(=N\N3CCOCC3)c3ccccc3O2)cc1 (stereo unspecified) | 6 | -1 | 2 | -7 | . | .
CCOC(=O)c1sc2nc(-c3ccccc3)ccc2c1N | 1 | 0 | 2 | -1 | . | .
COc1ccc(S(=O)(=O)N/N=C/c2ccc(OCCN3CCOCC3)c(OC)c2)cc1 | 1 | 0 | 1 | -7 | . | .
Cc1ccc(/C=C/C2=NN(C)C(=O)CC2)cc1 | 8.3* | 0 | 7 | -6 | 6 | 6.6*
NC(=O)c1sc2nc(-c3ccccc3)ccc2c1N | 8.1* | 7 | 7 | -2 | 7 | 10*
Nn1c(Cc2ccccc2)nnc1Cc1ccccc1 | 1 | 0 | 2 | -5 | . | .
CCOC(=O)N1CCN(C(=O)c2ccc3c(c2)N(Cc2ccc(F)cc2)CCS3)CC1 | -1 | 9 | -2 | 17 | . | .
CCCc1cc(=O)n2[nH]c(-c3ccc(Br)cc3)cc2n1 | 8.2* | 0 | 3 | -3 | 4 | 9.2*
N#Cc1ccc(Cn2c(=O)oc3ccccc32)cc1 | -4 | 0 | 2 | 0 | . | .
Cc1noc(C)c1-c1ccc(C(=O)Nc2ccccc2)c2occc12 | 12* | 0 | 4 | 8 | 4 | 16*
O=C1CCC([N+](=O)[O-])C(c2ccc(Br)cc2)N1 (stereo unspecified) | 0 | 0 | 0 | -17 | . | .
CCOc1ccc(CCNC(=O)COC(=O)CNS(=O)(=O)c2ccc(C)cc2)cc1OCC | -2 | 0 | 1 | -4 | . | .
COc1cccc(NC(=O)CSc2nc3ccccc3c(=O)n2Cc2cccs2)c1 | 8.9* | 0 | -1 | 32 | -5 | -1
CC(C)OCCCNc1ccc(N2C(=O)CCCC2=O)cc1[N+](=O)[O-] | 0 | 0 | 2 | -86 | . | .
COc1ccc(-n2nc(C(=O)NCC(=O)N3CCN(c4ccccn4)CC3)c3ccccc3c2=O)c(OC)c1 | 2 | -1 | 3 | -5 | . | .
Nc1ccc2c(c1Cl)C(=O)c1ccc(N)c(Cl)c1C2=O | 10* | 0 | 8.4* | 0 | 23* | 5.2*
COc1ccc(/C=C/C(=O)O)cc1S(=O)(=O)NCc1ccccc1 | 2 | 1 | 2 | -11 | . | .
Cn1c(=O)c2cc(S(=O)(=O)NC(C(=O)Nc3cccnc3)c3ccccc3)ccc2n(C)c1=O (stereo unspecified) | 10* | 1 | -2 | -1 | 0 | -2
CCC(=O)N1N=C(c2c(-c3ccccc3)c3cc(Cl)ccc3[nH]c2=O)CC1c1ccco1 (stereo unspecified) | 10* | 0 | 0 | 0 | -3 | 0
c1nc(Nc2ccc(N3CCOCC3)cc2)c2ccsc2n1 | 0 | -1 | 4 | -2 | . | .
CC(C)N1CCCCC(NC(=O)c2cccc(C(F)(F)F)c2)C1=O (stereo unspecified) | 8.8* | -1 | . | . | 1 | 0
CN(CCc1ccccc1)C(=O)c1cc2ccccn2n1 | 8.2* | 0 | . | . | 5 | 6.0*
CC(O)(c1ccc(F)c(F)c1)c1nc(-c2ccccc2)cs1 (stereo unspecified) | -3 | -1 | 0 | 23 | . | .
Cc1nnc2c(N(C)S(=O)(=O)c3ccccc3)nc3ccccc3n12 | 8.2* | 0 | 3 | -4 | 9.0* | 3
O=C(NCc1ccccn1)c1nnc(Cc2ccc(Cl)cc2)o1 | 9.6* | 0 | 4 | -4 | 1 | 1
Cc1ccc2c(c1)N(CC(=O)NCC(C)c1ccccc1)C(=O)c1cccnc1O2 (stereo unspecified) | 12* | 0 | 0 | 5 | -3 | 0

High-throughput results (PubChem)
